“And” between values parts separate entries of the source, which are not always exact repeats. Equal values may be shown once. Records with an inconclusive call do not appear. Values without a mark were called inactive. The source made the active and inactive calls. The call rests on the fitted dose curve; in most records, active means well fitted curve in the direction sought with a large enough effect in the repeat runs; inconclusive means weak or mixed curves; inactive means no such curve, though single readings can be large; an effect the other way counts as inactive or inconclusive.

Assay [1] can be described thus: A CellTox Green Cytotoxicity Assay to monitor cytotoxicity in HEK293 cells - 40 hour (AID 1224871). Further: nearly all actives have a fitted effect of over 45% in size. Further: potency means the concentration at half of the fitted maximal effect. The procedure, abridged: (§1)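 HEK293 cells premixed with CellTox Green dye were seeded at 600 cells/well and left 5 h at 37 C/5% CO2 before pin transfer of 23 nL compound in DMSO. Fluorescence from dye bound to dead-cell DNA was read during 40 h treatment.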
Assay [2] is described as follows: qHTS RealTime-Glo MT Cell Viability Assay in HepG2 cells - 8 hour (AID 1224873). Further: nearly all actives have a fitted effect of over 55% in size. The procedure, abridged:
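HepG2 cells mixed with RealTime-Glo MT reagents (NanoLuc plus cell-permeant prosubstrate) were seeded at 600 cells/well, incubated 5 h at 37 C/5% CO2, then pinned with compounds in DMSO; nonlytic luminescence tracked viability during 40 h treatment.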
(In general: Quantitative high-throughput screening tests each substance at several concentrations.)

Assay [3] in a line: qHTS RealTime-Glo MT Cell Viability Assay in HEK293 cells - 40 hour (AID 1224874). Further: nearly all actives have a fitted effect of over 50% in size. Further: potency means the concentration at half of the fitted maximal effect. Particulars: RealTime-Glo luminescence; max response: stronger effect = lower value. The procedure, abridged:
(§2)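 HEK293 cells mixed with RealTime-Glo reagents (NanoLuc plus cell-permeant prosubstrate) at 600 cells/well, preincubated 5 h at 37 C/5% CO2, then given 23 nL compound in DMSO. Nonlytic luminescence from viable cells was read at 0, 8, 16, 24, 32 and 40 h.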

Assay [4] can be described thus: A CellTox Green Cytotoxicity Assay to monitor cytotoxicity in HEK293 cells - 24 hour (AID 1224875). Further: nearly all actives have a fitted effect of over 45% in size. Further: potency means the concentration at half of the fitted maximal effect. On activity change: series mostly up to about 77 µM. The procedure, abridged: as §1
Assay [5] in a line: A CellTox Green Cytotoxicity Assay to monitor cytotoxicity in HepG2 cells - 16 hour (AID 1224876). Further: nearly all actives have a fitted effect of over 45% in size. Further: potency means the concentration at half of the fitted maximal effect. The procedure, abridged: (§3)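 HepG2 cells were seeded together with the CellTox Green dye at 600 cells/well, left 5 h at 37 C/5% CO2, then given compounds in DMSO. Fluorescence from dye bound to dead-cell DNA was read repeatedly over 40 h of treatment at 37 C.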
Assay [6] can be described thus: qHTS RealTime-Glo MT Cell Viability Assay in HepG2 cells - 32 hour (AID 1224877). Further: nearly all actives have a fitted effect of over 55% in size. Further: potency means the concentration at half of the fitted maximal effect. The gist of the method:
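HepG2 cells (600/well) were dispensed with RealTime-Glo reagents, incubated 5 h at 37 °C, then treated with compounds in DMSO for up to 40 h. Nonlytic NanoLuc luminescence reflecting viable cells was read at each stated time point.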

Assay [7] in a line: A CellTox Green Cytotoxicity Assay to monitor cytotoxicity in HepG2 cells - 24 hour (AID 1224878). Further: nearly all actives have a fitted effect of over 45% in size. Further: potency means the concentration at half of the fitted maximal effect. The procedure, abridged:
as §3

The nature of assay [8]: A CellTox Green Cytotoxicity Assay to monitor cytotoxicity in HepG2 cells - 40 hour (AID 1224879). Further: nearly all actives have a fitted effect of over 40% in size. Further: potency means the concentration at half of the fitted maximal effect. The gist of the method: as §3
The nature of assay [9]: qHTS RealTime-Glo MT Cell Viability Assay in HEK293 cells - 16 hour (AID 1224872). Further: nearly all actives have a fitted effect of over 50% in size. Further: potency means the concentration at half of the fitted maximal effect. On activity change, negative = cytotoxicity: top concentration of the series differs between compounds. The procedure, abridged:
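HEK293 cells seeded with NanoLuc/prosubstrate reagent, rested 5 h at 37 C, then dosed and kept at 37 C up to 40 h. Nonlytic real-time luminescence from viable cells read at 0, 8, 16, 24, 32 and 40 h.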

Assay [10] is described as follows: qHTS RealTime-Glo MT Cell Viability Assay in HEK293 cells - 0 hour (AID 1224880). The procedure, abridged: as §2
On the % scale 0 is the no-effect control and ±100 the full control effect.

With `CCOC(=O)CC(C)=O`, the Potency entry in [1], in [2], in [4], in assay [5], in assay [6] and in assay [7] was “inactive” each time. Also, the Potency result in assay [8] was “inactive”. Also, in assay [3], the max response is 14.1%.

On to `C[N+](C)(C)CCCCCC[N+](C)(C)C`, for which the Potency result in assay [1], in assay [2], in [4], in [5], in assay [6] and in [7] was “inactive” in each case. The Potency entry in [8] is “inactive”. Moreover, in assay [3], the max response was 3.71% and 1.42%.

As to `CO[C@]12C[C@@H](COC(=O)c3cncc(Br)c3)CN(C)[C@@H]1Cc1cn(C)c3cccc2c13`, the Potency entry in [1], in [2], in assay [4] and in assay [6] was “inactive” each time. Besides, the max response in [3] was -5.48%. Moreover, the Potency in [5], in assay [7] and in assay [8] was 23.9 µM (active) in each case.

Take `O=[N+]([O-])c1ccc(F)cc1F`: the Potency entry in [1], in assay [9], in assay [2], in assay [4], in assay [6] and in assay [7] was “inactive” in each case. In addition, the Potency result in assay [8] and in assay [10] was “inactive” each time.

Regarding `CCO[Si](CCC1CCC2OC2C1)(OCC)OCC` (configuration not stated), the Potency entry in [1], in [2], in assay [4], in [5], in [6] and in assay [7] was “inactive” each time. Moreover, the Potency result in [8] and in assay [10] was “inactive” each time. Moreover, the max response in assay [3] is 14.1%.

For the compound `N=c1nc(N2CCCCC2)cc(N)n1O`, the Potency result in [1], in [2], in assay [4], in assay [5], in assay [6] and in [7] was “inactive” throughout. The Potency result in [8] and in [10] was “inactive” throughout. Besides, the max response in assay [3] was -2.32%.

For `COC(=O)NN`, the Potency entry in assay [1], in assay [9], in assay [2], in assay [4], in assay [5] and in assay [6] was “inactive” in each case. Further, the Potency result in assay [7], in assay [8] and in [10] was “inactive” each time.

Turning to `CCCN1CCCC[C@H]1C(=O)Nc1c(C)cccc1C`, the Potency result in assay [1], in assay [9], in assay [2], in assay [4], in [5] and in [6] was “inactive” in each case. The Potency entry in assay [7] and in assay [10] was “inactive” throughout.

For the compound `CC(=O)c1ccccc1O`, the Potency result in assay [1], in [2], in [4], in assay [5], in [6] and in [7] was “inactive” in each case. For the same compound, in [8], the Potency result was “inactive”. The max response in assay [3] was 9.04%.

Turning to `CN(C)CCCN1c2ccccc2CCc2ccc(Cl)cc21`, the Potency is 49 µM (active) and 26.8 µM (active) in assay [1]; 43.6 µM (active) in [9]; 34.7 µM (active) and 21.3 µM (active) in [3]; 49 µM (active) and 23.9 µM (active) in assay [4]; 49 µM (active) and 23.9 µM (active) in [6]; 38.9 µM (active) and 23.9 µM (active) in assay [7]. In assay [8], the Potency was 34.7 µM (active) and 23.9 µM (active).

For `NC(=O)c1ccc([N+](=O)[O-])cc1`, the Potency entry in assay [1], in assay [9], in assay [2], in [4], in assay [6] and in assay [8] was “inactive” each time.

`CCn1ccnc1CC1COc2ccccc2O1` (configuration not stated): the Potency entry in assay [1], in assay [9], in [2], in assay [4], in assay [5] and in assay [6] was “inactive” each time. Further, the Potency result in assay [8] was “inactive”.

Take `COc1ccc(CCN(C)CCCC(C#N)(c2cc(OC)c(OC)c(OC)c2)C(C)C)cc1OC` (configuration not stated): the Potency entry in assay [1], in [2], in assay [4], in assay [5], in assay [6] and in [7] was “inactive” each time. Also, the Potency in assay [3] was 23.9 µM (active).

In the case of `CCCCCCCCCCCCN(CCCCCCCCCCCC)CCCCCCCCCCCC`, the Potency entry in assay [1], in assay [9], in [2], in assay [4], in assay [5] and in assay [6] was “inactive” each time. Further, the Potency result in assay [7], in assay [8] and in [10] was “inactive” in each case.

In the case of `CCOC(=O)c1ccc(C)cc1`, the Potency entry in [1], in [9], in [2], in [4], in assay [5] and in [6] was “inactive” throughout. The Potency result in assay [7], in assay [8] and in assay [10] was “inactive” each time.

In the case of `COc1ccc2c(c1)CCCC2=O`, the Potency result in assay [1], in assay [9], in assay [2], in [4], in assay [5] and in assay [6] was “inactive” each time. Also, the Potency entry in assay [7], in assay [8] and in assay [10] was “inactive” in each case.

In the case of `CCc1nccnc1CC`, the Potency entry in assay [1] was “inactive”. Further, the activity change, negative = cytotoxicity in assay [9] is 5.29% [at 15.8 µM]; in assay [10], -3.54% [at 15.8 µM]. In assay [2], the viability change, negative = cytotoxic is 1.16% [at 15.8 µM]. Further, the activity change in assay [4] is -5.25% [at 15.8 µM, stronger effect = higher value]. The cytotoxicity increase in assay [5] was 1.53% [at 15.8 µM]; in assay [8] it was 0.942% [at 15.8 µM]. For the same compound, the activity change, negative = cytotoxic in [6] is -1.59% [at 15.8 µM]. Besides, in [7], the cytotoxicity was 0.289% [at 15.8 µM].

Take `CCOC(=O)c1c(C)n(C)c2ccc(O)cc12`: the Potency entry in assay [1], in assay [2], in assay [4], in assay [5], in assay [6] and in assay [7] was “inactive” throughout. Also, the Potency entry in assay [8] and in assay [10] was “inactive” in each case. In addition, in assay [3], the max response is -25.6%.

With `CCCCC(CC)COC(=O)c1ccccc1O` (configuration not stated), the Potency result in assay [1], in assay [9], in [2], in [4], in assay [5] and in [6] was “inactive” each time. Further, the Potency entry in [7], in [8] and in [10] was “inactive” each time.

As for `Cc1cccc(C)c1NC(=O)C(C)N` (configuration not stated), the Potency in assay [1] is 19 µM (active); in assay [4], 21.3 µM (active); in assay [5], 21.3 µM (active); in assay [7], 21.3 µM (active); in [8], 23.9 µM (active). Also, the Potency result in assay [2], in assay [6] and in [10] was “inactive” in each case. For the same compound, the max response in assay [3] was 4.07%.

On to `COc1cc(C(=O)N2CCCCCCC2)cc(OC)c1OC`, for which the Potency entry in assay [1], in assay [9], in assay [2], in assay [4], in assay [5] and in assay [6] was “inactive” throughout. Moreover, the Potency result in assay [7], in [8] and in assay [10] was “inactive” in each case.

In the case of `C=CCS(=O)(=O)O`, the Potency entry in assay [1], in assay [9], in [2], in assay [4], in [6] and in assay [7] was “inactive” each time. For the same compound, the Potency entry in [8] and in [10] was “inactive” each time.

These data come from PubChem BioAssay (Tox21).
